The values below come from PubChem BioAssay (NCI).

Holding throughout (assay): NCI-60 one-dose screen, 48 h (100 = growth as untreated, 0 = no growth, -100 = all killed)
Details in all cases: 10 µM unless noted

Experiment [1] relates to NCI-H23 lung.
Experiment [2] has as its system NCI-H226 lung.
The test system of experiment [3] is NCI-H322M lung.
Experiment [4] has as its system HOP-62 NSCLC.
For experiment [5], the system named is NCI-H460 lung.
Experiment [6] relates to HOP-92 NSCLC.
Experiment [7] deals with NCI-H522 lung.
The test system of experiment [8] is A549/ATCC NSCLC.
The test system of experiment [9] is 786-0 renal.
Experiment [10] relates to COLO 205 colon.

Each structure is given as a SMILES string. Compounds without any hit were thinned out: in the full panel of roughly 83,000, 20% have a hit.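 Activity criterion: percent growth below 10, measured after cells in 96-well plates were exposed to a single compound concentration for 48 hours.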 Unmarked numbers belong to inactive results. Active and inactive are the calls of the source.

In the case of `CCCCCCCCCCCCCCNCc1ccccc1`, the growth in [1] is 75.7%; in experiment [2], 60.1%; in [3], 106%; in [4] it was 94.1%; in experiment [5] it was 77.4%; in experiment [6], 48.8%. The growth was 75.8% in experiment [7], 108% in [8], 67.8% in experiment [9] and -40.9% (active) in [10].

For `CN(C)c1ccc(/C=N/N=C(\C#N)[S][Sn]([Cl])([c]2ccccc2)[c]2ccccc2)cc1`, the growth in [1] was 28.6%; in experiment [2] it was -69.4% (active); in experiment [3], 84.1%; in [4], 84.5%; in experiment [5], 84.3%; in experiment [6], -15.6% (active). For the same molecule, the growth was -81.4% (active) in experiment [7], 78.3% in experiment [8], 10.8% in experiment [9] and -51.6% (active) in experiment [10].

Consider `CNC(=O)N/N=C/c1ccc([N+](=O)[O-])o1`, for which the growth was 101% in experiment [1]; 104% in experiment [2]; 88.7% in experiment [3]; 102% in experiment [4]; 109% in [5]; 101% in experiment [6]. In addition, the growth is 85.2% in experiment [7], 82.3% in [8], 111% in experiment [9] and 109% in [10].

With `Nc1ccc(SSc2ccc(N)cc2)cc1`, the growth in experiment [1] is 89.9%; in [2] it was 103%; in experiment [3], 92.5%; in experiment [4], 114%; in experiment [5] it was 100%; in [6], 103%. For the same molecule, the growth in experiment [7] is 84.1%; in experiment [8] it was 77.7%; in experiment [9] it was 100%; in [10], 106%.

`CN=C(N)N/N=C(\C)c1ccc2c(c1)Cc1cc(/C(C)=N/NC(N)=NC)ccc1-2`: the growth is -56.6% (active) in experiment [1]; -61.2% (active) in experiment [2]; -1.93% (active) in [3]; -82.7% (active) in experiment [4]; -69.9% (active) in [5]; 13.5% in experiment [6]. The growth in experiment [7] was -35% (active); in [8], -17.6% (active); in experiment [9], -49.7% (active); in [10], -67.1% (active).

With `COC(=O)c1nc(=S)[nH]c(C(=O)OC)c1C(=O)c1ccccn1`, the growth in [1] is 45.8%; in experiment [2], 9.58% (active); in [3] it was 56.5%; in experiment [4], 40%; in [5], 38.6%; in experiment [6], 47.9%. The growth was 61.8% in experiment [7], 107% in experiment [8], 26.7% in experiment [9] and 21.1% in [10].

For `NC(N)=N/N=C/c1ccc([N+](=O)[O-])o1`, the growth in experiment [1] was 65.5%; in [2], 100%; in experiment [3], 87.2%; in [4] it was 113%; in experiment [5] it was 80.2%; in experiment [6] it was 106%. For the same molecule, the growth was 70.1% in experiment [7], 80.2% in experiment [8], 98% in experiment [9] and 3.2% (active) in experiment [10].

Take `CN(C)CCOc1ccc2c(c1)C(=O)/C(=C\c1ncc([N+](=O)[O-])n1C)C2`: the growth in [1] was -42.7% (active); in [2], -38.5% (active); in [3] it was 6.13% (active); in experiment [4], -17.8% (active); in experiment [5], -57.5% (active); in experiment [6] it was -54.3% (active). For the same molecule, the growth in experiment [7] is -59.8% (active); in [8] it was -29.6% (active); in [9], -26.4% (active); in [10] it was -91.9% (active).

On to `Cc1cc2nc(CS)[nH]c2cc1C`, for which the growth in experiment [1] was 97.1%; in experiment [2] it was 93.1%; in experiment [3], 76.4%; in experiment [4], 92.7%; in experiment [5], 93%; in experiment [6], 88.9%. Further, the growth is 74.7% in experiment [7], 94.2% in [8], 81.6% in experiment [9] and 90.3% in experiment [10].

Regarding `CC(=O)ON=C1C=CC(=C(C#N)c2ccccc2)C=C1`, the growth in [1] is 91.7%; in [2], 66.8%; in experiment [3] it was 94.8%; in [4] it was 55.1%; in [5], 4.7% (active); in [6], 33.1%. Besides, the growth in [7] is -24.2% (active); in experiment [8], 32.2%; in [9], 15.4%; in experiment [10], 90.6%.

For the molecule `C1=C(c2ccccc2)C(c2ccc(OCCN3CCCCC3)cc2)Oc2ccccc21` (stereo not given), the growth was 58.4% in [1]; 74.4% in experiment [2]; 77.4% in experiment [3]; 60.5% in experiment [4]; -20.2% (active) in [5]; 59.3% in experiment [6]. Also, the growth was 24.7% in experiment [7], 59.2% in experiment [8], 55.6% in [9] and -55.1% (active) in experiment [10].

Turning to `O=C(Nc1ccc(F)cc1)ON=C1CCCCC1`, the growth in [1] was 110% [100 µM]; in [2] it was 96.9% [100 µM]; in experiment [3], 101% [100 µM]; in [4], 112% [100 µM]; in [5], 104% [100 µM]; in experiment [6], 108% [100 µM]. In addition, the growth was 93.3% [100 µM] in [7], 94.1% [100 µM] in experiment [8], 87.6% [100 µM] in [9] and 125% [100 µM] in experiment [10].
